This note sets out measurements from PubChem BioAssay (NCATS).

Structures are written as SMILES. Calls of active or inactive are those of the source. The rule behind the calls is not given here.

The conditions of the experiment: Ebola virus entry assay, ratio channel.
For `CCN1CCCC(OC(=O)C(c2ccccc2)c2ccccc2)C1` (centres undefined), the AC50 is 20 µM (active).

On to `CCNC(=O)N1CCN(CCCC(c2ccc(F)cc2)c2ccc(F)cc2)CC1`, for which the AC50 is 11.2 µM (active).

Take `c1ccc(C(O[C@H]2CCCN(CCc3ccc4c(c3)OCO4)C2)c2ccccc2)cc1`: the AC50 is 25.1 µM (active).

Take `CCCCCCCCCCCCCCNCCO`: the AC50 is 12.6 µM (active).

For `Cc1ccc([N+](=O)[O-])[c]2c1[O][Hg]2`, the AC50 is 0.708 µM (active).

For the compound `c1ccc2c(c1)Sc1ccccc1N2CC1CN2CCC1CC2` (centres undefined), the AC50 is 3.98 µM (active).

On to `Cc1c(Cl)c(=O)oc2cc(OP(=O)(OCCCl)OCCCl)ccc12`, for which the result was inactive.

Regarding `COc1cc(C[C@@H](C)N)c(OC)cc1C`, the result was inactive.

Regarding `CCC(=O)C(CCN(C)C)(c1ccccc1)c1ccccc1`, the AC50 is 31.6 µM (active).

Consider `CCN1C(=O)c2ccccc2C1Nc1ccc(OCCN2CCCCC2)cc1` (centres undefined), for which the AC50 was 15.8 µM (active).

With `CN1CCC(=C2c3ccccc3CC(=O)c3sccc32)CC1`, the concentration at half-maximal activity (AC50) is 28.2 µM (active).

For `CCc1cccc(N(C)C(N)=Nc2cccc3ccccc23)c1`, the AC50 was 14.1 µM (active).

Turning to `CCCN(CCC)C(=O)C(CCC(=O)OCCCN1CCN(CCOC(=O)Cc2c(C)n(C(=O)c3ccc(Cl)cc3)c3ccc(OC)cc23)CC1)NC(=O)c1ccccc1` (centres undefined), the AC50 was 5.62 µM (active).

With `CCCCCCCCOc1ccccc1C(=O)Nc1ccc(C(=O)OCC[N+](C)(CC)CC)cc1`, the AC50 was 2.51 µM (active).

Turning to `COc1ccc2cc1Oc1ccc(cc1)C[C@H]1c3c(cc4c(c3Oc3cc5c(cc3OC)CCN(C)[C@@H]5C2)OCO4)CCN1C`, the AC50 was 1.12 µM (active).

As for `O=C1OC2(c3ccccc31)c1cc(I)c(O)c(I)c1Oc1c2cc(I)c(O)c1I`, the result was inactive.

`CN(C)CCOc1ccccc1Cc1ccccc1`: the half-maximal activity concentration (AC50) is 3.16 µM (active).

Consider `O=C(CCCN1CCC(O)(c2cccc(C(F)(F)F)c2)CC1)c1ccc(F)cc1`, for which the AC50 was 20 µM (active).

As for `Nc1ccc2cc3ccc(N)cc3nc2c1`, the AC50 is 39.8 µM (active).

Take `CN1C[C@H](C(=O)N[C@]2(C)O[C@@]3(O)[C@@H]4CCCN4C(=O)[C@H](Cc4ccccc4)N3C2=O)C[C@@H]2c3cccc4[nH]cc(c34)C[C@H]21`: the half-maximal activity concentration (AC50) was 17.8 µM (active).

For `CCCCCCCCNC(C)C(O)c1ccc(SC(C)C)cc1` (centres undefined), the AC50 is 11.2 µM (active).

As for `c1cc(CN2CCCCC2)cc(OCCCNc2nc3ccccc3s2)c1`, the AC50 was 12.6 µM (active).

Take `OC(CCCN1CCCCC1)(c1ccccc1)c1ccccc1`: the AC50 is 7.94 µM (active).

As to `N#C/C(=C1/SC[C@@H](c2ccc(Cl)cc2Cl)S1)n1ccnc1`, the outcome was inactive.

For the compound `C[n+]1cc2c3c(ccc2c2ccc4cc5c(cc4c21)OCO5)OCO3`, the AC50 is 17.8 µM (active).

`N/C(=N\N=C\c1ccc(Cl)cc1)N/N=C/c1ccc(Cl)cc1`: the outcome was inactive.

With `COc1ccc(-n2nc(CCC(=O)N(C)O)cc2-c2ccc(Cl)cc2)cc1`, the AC50 is 10 µM (active).

Consider `COCC(=O)O[C@]1(CCN(C)CCCc2nc3ccccc3[nH]2)CCc2cc(F)ccc2[C@@H]1C(C)C`, for which the AC50 is 2.24 µM (active).

As to `CCCCN1CCCC1C(=O)Nc1c(C)cc(C)cc1C` (centres undefined), the outcome was inactive.

In the case of `C#C[C@]1(O)CC[C@H]2[C@@H]3CCC4=CC(=O)CCC4=C3C=C[C@@]21CC`, the AC50 is 15.8 µM (active).

As to `COc1ccc2[nH]cc(CCN(C(C)C)C(C)C)c2c1`, the AC50 is 31.6 µM (active).

As for `CCCC(C(=O)OCCN(CC)CC)(c1ccccc1)c1ccccc1`, the AC50 is 2.24 µM (active).

For `CCCCC[C@H](O)C=C[C@H]1[C@H](O)CC(=O)[C@H]1CC=CCCCC(=O)O`, the AC50 was 7.08 µM (active).

On to `Cc1cccc(N(C)C(=S)Oc2ccc3c(c2)C2CCC3C2)c1` (centres undefined), for which the outcome was inactive.

Take `O=C1NCN(c2ccccc2)C12CCN(CCCC(c1ccc(F)cc1)c1ccc(F)cc1)CC2`: the AC50 is 1.26 µM (active).

Take `CC1CCCCN1CCCOC(=O)c1ccc(OC2CCCCC2)cc1` (centres undefined): the AC50 was 7.94 µM (active).

As for `CCN(CC)CCOC(=O)C1(c2ccccc2)CCCC1`, the AC50 was 20 µM (active).

As for `CN1CCC(N(Cc2ccccc2)c2ccccc2)CC1`, the AC50 is 4.47 µM (active).

For `NC(=NCCCCCCN=C(N)/N=C(\N)Nc1ccc(Cl)cc1)/N=C(\N)Nc1ccc(Cl)cc1`, the result was inactive.
